Test results: PubChem BioAssay (EPA / NIEHS)
Activity calls are given as the source filed them. How the source made its calls: active means hit-call score of the fitted dose curve at least 0.9, where 1 is the maximum; inactive means score below 0.9.

Read-out: UDP glucuronosyltransferase (UGT1A6), UGT1A6 (gene 54578)
Assay: LTEA_HepaRG_UGT1A6: Life Technologies and Expression Analysis (LTEA) Assay for UDP glucuronosyltransferase (UGT1A6) using HepaRG (AID 2283539)
Settings: mRNA level, 48 h; actives raise or lower the signal
Procedure, shortened: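 Differentiated HepaRG cells, ~100,000/well, were exposed for 48 h in serum-free induction medium with 0.5% DMSO to 8-point half-log series topping at 100 uM, in duplicate. mRNA measured by Fluidigm TaqMan qRT-PCR, normalized to ACTB, GAPDH and POLR2A.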

SMILES | outcome | AC50
C=C(C)CN(CC)c1c([N+](=O)[O-])cc(C(F)(F)F)cc1[N+](=O)[O-] | inactive | 
N#Cc1c[nH]cc1-c1cccc2c1OC(F)(F)O2 | inactive | 
CCOc1nc(C(Cl)(Cl)Cl)ns1 | inactive | 
CCN(CC)c1nc(C)cc(OP(=S)(OC)OC)n1 |  | 3.58 µM (active)
O=C(Nc1ccccc1-c1ccc(Cl)cc1)c1cccnc1Cl | inactive | 
COC(=O)NS(=O)(=O)c1ccc(N)cc1 | inactive | 
CC(C)NC(=O)N1CC(=O)N(c2cc(Cl)cc(Cl)c2)C1=O | inactive | 
CC(C)Oc1cccc(NC(=O)c2ccccc2C(F)(F)F)c1 | inactive | 
O=C1C2CC=CCC2C(=O)N1SC(Cl)(Cl)Cl (stereo unspecified) | inactive | 
OC(c1ccc(Cl)cc1)(c1ccc(Cl)cc1)C(Cl)(Cl)Cl |  | 79.3 µM (active)
COc1ccc(-c2ccccc2)cc1NNC(=O)OC(C)C | inactive | 
CCCC(=NOCC)C1=C(O)CC(CC(C)SCC)CC1=O (stereo unspecified) | inactive | 
CC(C)=CC1C(C(=O)OCc2coc(Cc3ccccc3)c2)C1(C)C (stereo unspecified) | inactive | 
CC1(C)C(C=C(Cl)Cl)C1C(=O)OC(C#N)c1cccc(Oc2ccccc2)c1 (stereo unspecified) | inactive | 
CO/N=C(/C1=NOCCO1)c1ccccc1Oc1ncnc(Oc2ccccc2Cl)c1F |  | 50 µM (active)
CNC(=O)N(C)c1nnc(C(C)(C)C)s1 | inactive | 
N#CN=C1SCCN1Cc1ccc(Cl)nc1 | inactive | 
CCCCOCN(C(=O)CCl)c1c(CC)cccc1CC | inactive | 

SMILES | outcome | AC50
Nc1cnn(-c2ccccc2)c(=O)c1Cl | inactive | 
O=c1n(Cl)c(=O)n(Cl)c(=O)n1Cl | inactive | 
CNC(=O)Oc1cccc2ccccc12 | inactive | 
CC(C)N1C(=O)N(c2ccccc2)CSC1=NC(C)(C)C |  | 85.1 µM (active)
CCSC(=O)N1CCCCCC1 | inactive | 
COP(=O)(OC)O/C(C)=C/C(=O)N(C)C | inactive | 
Nc1c(Cl)c(F)nc(OCC(=O)O)c1Cl | inactive | 
Cc1cc(C)nc(Nc2ccccc2)n1 | inactive | 
O=C(O)c1c(Cl)ccc2cc(Cl)cnc12 | inactive | 
N#Cc1c(Cl)cccc1Cl | inactive | 
CC1(C)C(C(=O)OC(C#N)c2cccc(Oc3ccccc3)c2)C1(C)C (stereo unspecified) | inactive | 
COCC(C)N(C(=O)CCl)c1c(C)csc1C (stereo unspecified) | inactive | 
Cc1c(COC(=O)[C@@H]2[C@H](/C=C(\Cl)C(F)(F)F)C2(C)C)cccc1-c1ccccc1 | inactive | 
CCCN(CC)CC1COC2(CCC(C(C)(C)C)CC2)O1 (stereo unspecified) | inactive | 
COC(=O)c1c(C(F)F)nc(C(F)(F)F)c(C2=NCCS2)c1CC(C)C | inactive | 
CCCCC(O)(Cn1cncn1)c1ccc(Cl)cc1Cl (stereo unspecified) |  | 73.4 µM (active)
CC(C)N1C(=O)c2ccccc2NS1(=O)=O | inactive | 
CCOP(=S)(OCC)Oc1nc(Cl)n(C(C)C)n1 | inactive | 
